Reference: PubChem BioAssay (NCATS)
Results filed as inconclusive are left out. Calls of active or inactive are those of the source. Unless noted, calls follow the shape of the dose curve; as a rule, active = well fitted curve in the direction sought with a large enough effect; inconclusive = small, poorly fitted or top-dose-only effect, or another doubt; inactive = no such curve, though single readings can be large; an effect the other way counts as inactive or inconclusive.

Tests used:
[1] = qHTS profiling for inhibitors of Plasmodium falciparum proliferation (AID 504749); also: nearly all actives have a fitted effect of over 60% in size; also: potency is read from the fitted curve at half-maximal effect;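 as to activity, negative = inhibition: 0% = DMSO vehicle and full inhibition = artemisinin control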; conditions: P. falciparum in erythrocytes, SYBR Green DNA, 72 h
Method in brief: (§1)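 Parasite proliferation within erythrocytes, 72 h exposure. Endpoint: SYBR Green I fluorescence after overnight lysis at room temperature. Controls: 0.29 uM artemisinin, DMSO.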

3D7 = experiment: as above; conditions: P. falciparum in erythrocytes, SYBR Green DNA, 72 h; series mostly up to 28.7 µM
Method in brief: as §1

7G8 = experiment: as above; conditions: P. falciparum in erythrocytes, SYBR Green DNA, 72 h; series mostly up to 28.7 µM
Method in brief: as §1

AA1029 = experiment: as above; conditions: P. falciparum in erythrocytes, SYBR Green DNA, 72 h; series mostly up to 28.7 µM
Method in brief: as §1

AS120 = experiment: as above; conditions: P. falciparum in erythrocytes, SYBR Green DNA, 72 h; series mostly up to 28.7 µM
Method in brief: as §1

ATS189 = experiment: as above; conditions: P. falciparum in erythrocytes, SYBR Green DNA, 72 h; series mostly up to 28.7 µM
Method in brief: as §1

ATS95 = experiment: as above; conditions: P. falciparum in erythrocytes, SYBR Green DNA, 72 h; series mostly up to 28.7 µM
Method in brief: as §1

C2A = experiment: as above; conditions: P. falciparum in erythrocytes, SYBR Green DNA, 72 h; series mostly up to 28.7 µM
Method in brief: as §1

CP185 = experiment: as above; conditions: P. falciparum in erythrocytes, SYBR Green DNA, 72 h; series mostly up to 28.7 µM
Method in brief: as §1

CP191 = experiment: as above; conditions: P. falciparum in erythrocytes, SYBR Green DNA, 72 h; series mostly up to 28.7 µM
Method in brief: as §1

CP192 = experiment: as above; conditions: P. falciparum in erythrocytes, SYBR Green DNA, 72 h; series mostly up to 28.7 µM
Method in brief: as §1

CP194 = experiment: as above; conditions: P. falciparum in erythrocytes, SYBR Green DNA, 72 h; series mostly up to 28.7 µM
Method in brief: as §1

CP201 = experiment: as above; conditions: P. falciparum in erythrocytes, SYBR Green DNA, 72 h; series mostly up to 28.7 µM
Method in brief: as §1

CP203 = experiment: as above; conditions: P. falciparum in erythrocytes, SYBR Green DNA, 72 h; series mostly up to 28.7 µM
Method in brief: as §1

CP211 = experiment: as above; conditions: P. falciparum in erythrocytes, SYBR Green DNA, 72 h; series mostly up to 28.7 µM
Method in brief: as §1

CP215 = experiment: as above; conditions: P. falciparum in erythrocytes, SYBR Green DNA, 72 h; series mostly up to 28.7 µM
Method in brief: as §1

CP217 = experiment: as above; conditions: P. falciparum in erythrocytes, SYBR Green DNA, 72 h; series mostly up to 28.7 µM
Method in brief: as §1

[2] = qHTS drug screen for cell cycle checkpoint inhibitors in PARPi-resistant BRCA-mutant ovarian cancer cell lines. (AID 1963452; calls by dose curve); conditions: PEO1/OlaR viability, CellTiter-Glo luminescence, 96 h, stronger effect = lower value
Method in brief: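 PEO1, PEO4 and PEO1/OlaR ovarian cancer cells, 600 per well, exposed 96 h at 37C to a dilution series. Viability read by CellTiter-Glo luminescence, normalized to DMSO and empty wells; activity summarized as Z-AUC.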

[3] = target: Nuclear receptor subfamily 1 group I member 2 (Homo sapiens) (UniProt O75469); experiment: Dual reporter qHTS for antagonist of Pregnane X Receptor (hPXR) against the NCATS DSHEA and TCM libraries: Luminescence Readout (AID 1920060); conditions: hPXR dual reporter cells, luciferase luminescence, antagonist mode; series mostly up to 40 µM;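 also: HepG2 cells carrying hPXR luciferase reporter stimulated with rifampicin at 2 µM; 0% is about no effect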
Chain of Nuclear receptor subfamily 1 group I member 2 (Homo sapiens) (O75469 whole entry, looked up): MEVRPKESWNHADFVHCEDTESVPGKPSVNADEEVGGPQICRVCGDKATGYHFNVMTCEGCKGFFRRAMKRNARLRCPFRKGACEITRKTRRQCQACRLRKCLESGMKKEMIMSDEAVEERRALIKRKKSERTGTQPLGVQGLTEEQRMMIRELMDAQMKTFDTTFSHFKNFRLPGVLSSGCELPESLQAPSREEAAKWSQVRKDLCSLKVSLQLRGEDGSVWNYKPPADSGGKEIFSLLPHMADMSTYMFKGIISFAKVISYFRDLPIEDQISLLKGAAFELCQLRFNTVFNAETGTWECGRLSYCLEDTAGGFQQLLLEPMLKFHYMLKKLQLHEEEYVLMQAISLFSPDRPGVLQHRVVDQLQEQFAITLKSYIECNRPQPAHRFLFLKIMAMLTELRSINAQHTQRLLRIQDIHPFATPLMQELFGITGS
Method in brief: (§2)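 Antagonist mode: rifampicin 2 uM final co-added with compounds to hPXR-LucHepG2 cells for 24 h at 37C. Viability by CellTiter-Fluor, Ex/Em 405/540 nm, 1 h; reporter by ONE-Glo luminescence.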

[4] = Dual reporter qHTS for antagonist of Pregnane X Receptor (hPXR) against the NCATS DSHEA and TCM libraries: Fluorescence Readout (AID 1920061); conditions: PXR dual reporter cells, antagonist mode; series mostly up to 40 µM; also: 0% is about no effect
Method in brief: as §2

[5] = at 28.7 µM (top of the series), parasite line A
[6] = at 28.7 µM (top of the series), parasite line B
[7] = measured here: PEO1 parental Z-AUC

O=C(O)CCC(=O)Nc1ccc(S(=O)(=O)Nc2nccs2)cc1
inactive: activity, negative = inhibition ([1]; at 12.8 µM (top of the series), parasite line A) 14.2% | activity, negative = inhibition ([1]; at 12.8 µM (top of the series), parasite line B) 11.7% | Potency (3D7) | Potency (7G8) | Potency (AA1029) | Potency (AS120) | Potency (ATS189) | Potency (ATS95) | Potency (C2A) | Potency (CP185) | Potency (CP191) | Potency (CP192) | Potency (CP194) | Potency (CP201) | Potency (CP203) | Potency (CP211) | Potency (CP215) | Potency (CP217)

NC(=S)N/N=C/c1cccnc1
inactive: activity, negative = inhibition [1, 5] 13.2% | activity, negative = inhibition [1, 6] 8.73% | Potency (3D7) | Potency (7G8) | Potency (AA1029) | Potency (AS120) | Potency (ATS189) | Potency (ATS95) | Potency (C2A) | Potency (CP185) | Potency (CP191) | Potency (CP192) | Potency (CP194) | Potency (CP201) | Potency (CP203) | Potency (CP211) | Potency (CP215) | Potency (CP217)

C#C[C@]1(O)CC[C@H]2[C@@H]3[C@H](C)CC4=C(CCC(=O)C4)[C@H]3CC[C@@]21C
0.766: Z-AUC ([2]; measured here: PEO4 Z-AUC)
-0.281: Z-AUC [2, 7]
inactive: Z-AUC [2] -1.06

CCCCCCCCCCCCCCCC(=O)O
inactive: outcome [3] | outcome [4] | activity, negative = inhibition [1, 5] -0.389% | activity, negative = inhibition [1, 6] 7.62% | Potency (3D7) | Potency (7G8) | Potency (AA1029) | Potency (AS120) | Potency (ATS189) | Potency (ATS95) | Potency (C2A) | Potency (CP185) | Potency (CP191) | Potency (CP192) | Potency (CP194) | Potency (CP201) | Potency (CP203) | Potency (CP211) | Potency (CP215) | Potency (CP217)

Nc1nc(N)c(-c2ccccc2)s1
inactive: activity, negative = inhibition [1, 5] 18.4% | activity, negative = inhibition [1, 6] 11.9% | Potency (3D7) | Potency (7G8) | Potency (AA1029) | Potency (AS120) | Potency (ATS189) | Potency (ATS95) | Potency (C2A) | Potency (CP185) | Potency (CP191) | Potency (CP192) | Potency (CP194) | Potency (CP201) | Potency (CP203) | Potency (CP211) | Potency (CP215) | Potency (CP217)

N=C(N)N1CCc2ccccc2C1
inactive: activity, negative = inhibition [1, 5] 15.6% | activity, negative = inhibition [1, 6] 0.433% | Potency (3D7) | Potency (7G8) | Potency (AA1029) | Potency (AS120) | Potency (ATS189) | Potency (ATS95) | Potency (C2A) | Potency (CP185) | Potency (CP191) | Potency (CP192) | Potency (CP194) | Potency (CP201) | Potency (CP203) | Potency (CP211) | Potency (CP215) | Potency (CP217)

CCCCN=C(N)N=C(N)N
inactive: activity, negative = inhibition [1, 5] -1.88% | activity, negative = inhibition [1, 6] 0.415% | Potency (3D7) | Potency (7G8) | Potency (AA1029) | Potency (AS120) | Potency (ATS189) | Potency (ATS95) | Potency (C2A) | Potency (CP185) | Potency (CP191) | Potency (CP192) | Potency (CP194) | Potency (CP201) | Potency (CP203) | Potency (CP211) | Potency (CP215) | Potency (CP217)

C#C[C@]1(O)CC[C@H]2[C@@H]3CCC4=CC(=O)CC[C@@H]4[C@H]3CC[C@@]21CC
-0.819: Z-AUC [2, 7]
-0.784: Z-AUC ([2]; measured here: PEO4 Z-AUC)
inactive: Z-AUC [2] -1.07 | activity, negative = inhibition [1, 5] -9.46% | activity, negative = inhibition [1, 6] -6.83% | Potency (3D7) | Potency (AA1029) | Potency (AS120) | Potency (ATS189) | Potency (ATS95) | Potency (C2A) | Potency (CP185) | Potency (CP191) | Potency (CP192) | Potency (CP194) | Potency (CP201) | Potency (CP211) | Potency (CP215) | Potency (CP217)

CC(C)Cn1cnc2c1c(=O)n(C)c(=O)n2C
inactive: activity, negative = inhibition [1, 5] -14.6% | activity, negative = inhibition [1, 6] 1.13% | Potency (3D7) | Potency (7G8) | Potency (AA1029) | Potency (AS120) | Potency (ATS189) | Potency (ATS95) | Potency (C2A) | Potency (CP185) | Potency (CP191) | Potency (CP192) | Potency (CP194) | Potency (CP201) | Potency (CP203) | Potency (CP211) | Potency (CP215) | Potency (CP217)

CC(C)Cc1ccc(CC(=O)O)cc1
inactive: activity, negative = inhibition [1, 5] 5.78% | activity, negative = inhibition [1, 6] 6.05% | Potency (3D7) | Potency (7G8) | Potency (AA1029) | Potency (AS120) | Potency (ATS189) | Potency (ATS95) | Potency (C2A) | Potency (CP185) | Potency (CP191) | Potency (CP192) | Potency (CP194) | Potency (CP201) | Potency (CP203) | Potency (CP211) | Potency (CP215) | Potency (CP217)

Cc1ccc(-c2ncc(Cl)cc2-c2ccc(S(C)(=O)=O)cc2)cn1
active: Potency (7G8) 8.91 µM
0.717: Z-AUC [2, 7]
inactive: Z-AUC [2] 0.855 | Potency (3D7) | Potency (CP192) | Potency (CP194) | Potency (CP201) | Potency (CP211)
0.912: Z-AUC ([2]; measured here: PEO4 Z-AUC)

C/C=C/C=N/NC(=O)c1ccncc1
inactive: activity, negative = inhibition [1, 5] -1.02% | activity, negative = inhibition [1, 6] -0.189% | Potency (3D7) | Potency (7G8) | Potency (AA1029) | Potency (AS120) | Potency (ATS189) | Potency (ATS95) | Potency (C2A) | Potency (CP185) | Potency (CP191) | Potency (CP192) | Potency (CP194) | Potency (CP201) | Potency (CP203) | Potency (CP211) | Potency (CP215) | Potency (CP217)

C#C[C@]1(O)CC[C@H]2[C@@H]3CCc4cc(OC)ccc4[C@H]3CC[C@@]21C
1.32: Z-AUC ([2]; measured here: PEO4 Z-AUC)
0.901: Z-AUC [2, 7]
inactive: Z-AUC [2] 1.12 | activity, negative = inhibition [1, 5] 1.32% | activity, negative = inhibition [1, 6] 15.1% | Potency (3D7) | Potency (7G8) | Potency (AA1029) | Potency (AS120) | Potency (ATS189) | Potency (ATS95) | Potency (C2A) | Potency (CP185) | Potency (CP191) | Potency (CP192) | Potency (CP194) | Potency (CP201) | Potency (CP211) | Potency (CP215) | Potency (CP217)

NC(N)=NCc1cccc(I)c1
inactive: activity, negative = inhibition [1, 5] -25.5% | activity, negative = inhibition [1, 6] -23.4% | Potency (3D7) | Potency (7G8) | Potency (AA1029) | Potency (AS120) | Potency (ATS189) | Potency (ATS95) | Potency (C2A) | Potency (CP185) | Potency (CP191) | Potency (CP192) | Potency (CP194) | Potency (CP201) | Potency (CP203) | Potency (CP211) | Potency (CP215) | Potency (CP217)
